In the library only some 4.1% were active in any assay of this set; here they are far more common.
DAX1 inh-1: blocks DAX1 repression of SF-1 activated StAR promoter; HEK293T StAR-luciferase reporter, SF-1/DAX-1 repression relief; inhibition, % at 6.8 µM; 370,000 compounds, 1.1% hits; AID 652010;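 active = inhibition above the mean over all tested compounds plus 3 SD, cut at about 3.6% in these data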;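 also: higher inhibition means more luminescence from relief of DAX-1 repression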
hcDAF-12 act: activates DAF-12 receptor from parasite H. contortus; AID 652067; HEK293 hcDAF-12 lit1-tk-luc reporter, luminescence; 0% DMSO, 100% Δ7-dafachronic acid; 370,000 compounds, 1.4% hits; activation, % at 6.8 µM;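 active = activation above the mean of all tested compounds plus 3 SD, cut at about 5.5% in these data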
DAX1 inh-2: inhibitors of human orphan nuclear receptor DAX1 (NR0B1) | P51843 | inhibition, % at 6.75 µM | HEK293 Gal4-DAX1 luciferase reporter, luminescence | 340,000 compounds, 0.99% hits;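 active = inhibition above the mean over all tested compounds plus 3 SD, cut at about 4.2% in these data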;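 also: inhibition shows as a rise in luminescence from relieved DAX1 repression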
Target sequence (P51843 207-470 limits assumed): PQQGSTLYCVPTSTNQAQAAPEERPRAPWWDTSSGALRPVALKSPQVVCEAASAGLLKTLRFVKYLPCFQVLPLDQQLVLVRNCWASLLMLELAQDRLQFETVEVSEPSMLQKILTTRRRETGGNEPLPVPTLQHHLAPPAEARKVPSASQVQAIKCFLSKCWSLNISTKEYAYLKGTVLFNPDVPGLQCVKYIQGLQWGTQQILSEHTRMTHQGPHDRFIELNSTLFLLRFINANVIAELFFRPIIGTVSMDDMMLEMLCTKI
ssDAF-12 act: S. stercoralis DAF-12 activation, primary screen. activation, % at 6.8 µM. HEK293 ssDAF-12/GRIP1 lit1-tk-luc reporter, luminescence; % of 3 µM dafachronic acid response. AID 652126. 370,000 compounds, 1% hits;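 active = activation above the mean over all tested compounds plus 3 SD, cut at about 0.9% in these data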
hgDAF12 agonist: agonists of H. glycines DAF-12 nuclear receptor; HEK293 GAL4-hgDAF12 UAS-luciferase reporter, agonist luminescence; normalized to butyrate control; activation, % at 6.8 µM; 370,000 compounds, 1.8% hits; AID 687014;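 active = activation above a cutoff set at the mean of all screened compounds plus 3 SD, cut at about 10% in these data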
Hits are given with their value; 0 = inactive; - = no result shown.

SMILES	DAX1 inh-1	hcDAF-12 act	DAX1 inh-2	ssDAF-12 act	hgDAF12 agonist
Cc1noc(C)c1-c1nnc(-c2ccc(OC(F)(F)F)cc2)o1	0	0	0	0	0
Cc1ccc2nc(CCCc3nc4ccc(C)cc4[nH]3)[nH]c2c1	0	0	0	0	0
NC(=O)COc1ccccc1	0	0	0	1.2	0
Clc1cccc(N=NN2CCOCC2)c1Cl	0	0	0	1.7	0
c1ccc(CN(Cc2ccccc2)c2ncnc3c2nnn3Cc2ccccc2)cc1	0	0	-	0	0
COC(=O)c1ccc2nc(-c3ccc(F)cc3)c(Cc3cccc(F)c3)n2c1	0	0	-	0	0
Cc1nn(C)c(C)c1CNC(=O)Nc1cccc(Cl)c1	4.0	0	0	0	11.0
O=C(NCCCNC(=O)c1cccs1)c1cccs1	0	0	0	0	0
Cc1ccc(S(=O)(=O)N2C[C@H]3[C@H]4C(=O)N(c5ccccc5)C(=O)[C@H]4CC(=O)[C@H]3[C@@H]2c2cccc3ccccc23)cc1	4.3	0	-	0	0
Cc1ccsc1/C=N/Nc1ccc(C(=O)O)cc1	0	6.4	0	0	0
CCN(CC)c1nc(-c2ccccc2)ncc1S(=O)(=O)c1ccc(C)cc1	0	0	0	0	0
CCOC(=O)N1CCN(C(=S)NC(C)(C)C)CC1	0	0	5.2	0	0
O=C(OC12CCCN(C1)/C(=C/c1ccncc1)C2)c1ccccc1 (stereo unspecified)	0	0	-	0	0
CC(=O)Nc1nc(-c2ccc3ccccc3c2)cs1	0	0	0	0	12.9
Cc1nc(Cl)sc1C(=O)Nc1ccc(C(C)(C)C)cc1	0	0	5.2	0	0
Nc1nc(-c2c[nH]c3ccccc23)cs1	0	0	0	1.8	0
O=C(O)Cn1c(SCCOc2ccc(Cl)cc2)nc2ccccc21	0	0	0	0	0
COc1ccc(/C=C2\SC(=O)N(CCNC(=O)CN3C(=O)NC4(CCCC4)C3=O)C2=O)cc1	4.2	0	0	0	0
COc1ccc(-c2nc3cc(C)c(Br)c(C)n3c2CC2CCCCC2)cc1OC	0	0	-	0	0
CC(=O)Nc1ccccc1OCC(=O)NC(C)c1ccccc1 (stereo unspecified)	0	0	0	1.0	0
CCOC(=O)c1cnc(Nc2nc3ccccc3o2)nc1CSc1nnc(C)s1	0	0	0	0	0
COC(=O)c1cccc(Cn2ccc3ccc(-c4ccc5ccn(C(=O)c6ccccc6OC)c5c4)cc32)c1	0	0	-	0	0
C#CC1(O)CCC2C3CCC4=Cc5oncc5CC4(C)C3CCC21C (stereo unspecified)	0	0	-	0	0
Cc1ccc(C(=O)OCc2cc(=O)n3ccsc3n2)s1	0	0	0	0	0
COc1cc2c(cc1OC)C(NC(=O)C(F)(F)F)CNC2=O (stereo unspecified)	0	0	0	0	13
SMILES	DAX1 inh-1	hcDAF-12 act	DAX1 inh-2	ssDAF-12 act	hgDAF12 agonist
CCOc1ccsc1C(=O)O	0	0	0	0	0
CC(=O)c1ccc(NC(=O)Nc2cccc(Cl)c2)cc1	0	0	0	0	13
C[C@@H](/C=C/C(=O)OC(C)(C)C)Sc1ccc(C(C)(C)C)cc1	0	0	-	0	0
COCCNC(=O)C1CCN(S(=O)(=O)c2c(C)noc2/C=C/c2cccs2)CC1	0	0	0	0	0
CC(C)c1c(Cl)c(O)c(-c2ccccc2)c(=O)n1-c1ccc(F)cc1	0	5.7	0	0	0
CC1CCCCC1NC(=O)COC(=O)C12CC3CC(CC(Cl)(C3)C1)C2 (stereo unspecified)	0	0	6.0	0	0
CCCNC(=O)C1CC(=O)N(c2ccc(OCc3ccc(F)cc3)cc2)C1 (stereo unspecified)	0	5.9	0	0	13
CCc1n[nH]c(=S)n1/N=C/c1ccc(N(C)c2ccccc2)cc1	0	0	0	0	0
O=C(Nc1ccc(F)cc1)c1ccc2ncsc2c1	0	0	0	0	12.3
O=c1c(Cc2c(F)cccc2Cl)c(O)ccn1CCCn1ccnc1	0	0	4.3	0	0
CCCc1nc2ccc(Cl)cn2c1Cc1ccsc1	0	0	-	1.0	0
Cc1ccc(S(=O)(=O)CCC(=O)Nc2ccc3nc(C)sc3c2)cc1	0	0	0	0	0
COc1cc(/C=C/c2cc[n+](C)cc2)ccc1OCC(=O)Nc1ccccc1	0	0	0	0	0
O=C(O)c1cccc(N2C(=O)c3ccc(Oc4ccc(Cl)cc4)cc3C2=O)c1	0	0	4.6	0	0
CCOc1ccc(-n2c(SCC(=O)Nc3ccc(S(=O)(=O)Nc4cc(C)nc(C)n4)cc3)nnc2-c2ccco2)cc1	0	0	-	0	0
COc1ccc(OC)c(N(CC(=O)N2CCCC2)S(C)(=O)=O)c1	0	0	4.5	0	0
COCCCNC(=O)Cn1nc(Cc2ccncc2)c2ccccc2c1=O	0	0	-	0	0
O=C(N/N=C/c1c[nH]c2ccccc12)c1cccc(Cl)c1	0	0	0	1.4	0
S=C(Nc1cc(Cl)ccc1Oc1ccccc1)N1CCN(c2ccccn2)CC1	0	0	0	0	0
COC(=O)c1ccc2nc(-c3cccc(Cl)c3)c(Cc3ccsc3)n2c1	0	0	-	0	0
CCCN1CCC(=O)N(CCOc2ccccc2)CC1	0	0	0	0	0
C[C@@H]1/C=C/CC(=O)N[C@H](c2ccccc2)[C@H](C)/C=C/CC(=O)N[C@@H]1c1ccccc1	0	0	-	0	0
Cn1c(=O)c(C(=O)Nc2ccccc2S(N)(=O)=O)c(O)c2ccccc21	0	0	0	0	0
CC(C)(C)OC(=O)COc1ccc(/C=N/NC(=O)CN2CCCCC2)cc1	0	0	0	0	13
CCOc1ccc(N2CC(C(=O)N3CCN(C(=O)c4ccco4)CC3)CC2=O)cc1 (stereo unspecified)	0	0	0	0	0
CC1CCN(CCNC(=S)Nc2ccc(Cl)cc2)CC1	0	0	0	0	0
C(/C=C/c1ccccn1)=C\c1ccccc1	0	0	5.0	0	0
Cc1ccc(C)c(NC(=S)c2ccccn2)c1	0	0	0	0	0
Cc1cc2nc(-c3ccc(F)cc3)c(CC3CCCCC3)n2c(C)c1Br	0	0	-	1.0	0
CC(=O)NCc1ccc(-c2csc(-c3cccs3)n2)cc1	0	0	0	0	12

Screening data as filed in PubChem.
